Source: PubChem BioAssay AID1159580 (chemical genetic matrix, 2015)
Several values for one entry are separate records, joined by “and”; a condition that tells them apart may be missing. Identical values can stand only once. About 2,000 (36%) of roughly 5,500 compounds were called active. Roughly 18% stayed inconclusive and do not appear here. This is one part of the list. Values without a mark were called inactive. No stated cut-off is given here; in the data, active means normalized growth mostly below about 0.91 (no sharp cut-off); inconclusive means no clear call, values can overlap the other calls; inactive means mostly above about 0.92.

Experiment: chemical genetic growth profiling, strain panel (AID 1159580);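 further: tested at 20 µM; growth read once vehicle control cultures reached saturation at 30 °C; 1 = growth at the plate median or of vehicle wells; lower values mean less growth of the strain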
Settings: S. cerevisiae deletion strains, growth OD

## COc1c(N2CCNC(C)C2)c(F)cc2c(=O)c(C(=O)O)cn(C3CC3)c12 (stereo unspecified)
Locus YAL013W, strain DEP1, hits give low values
  normalized growth: 0.984
Locus YAL021C, strain ccr4, hits give low values
  normalized growth: 0.972
Locus YAL026C, strain drs2, hits give low values
  normalized growth: 0.955
Locus YAL030W, strain snc1, hits give low values
  normalized growth: 0.985
Locus YBL061C, strain skt5, hits give low values
  normalized growth: 0.992
Locus YBR009C, strain hhf1, hits give low values
  normalized growth: 0.968
Locus YBR021W, strain FUR4, hits give low values
  normalized growth: 0.951
Locus YBR023C, strain chs3, hits give low values
  normalized growth: 0.982
Locus YBR171W, strain sec66, hits give low values
  normalized growth: 0.985
Locus YBR229C, strain ROT2, hits give low values
  normalized growth: 1.01
Locus YBR231C, strain swc5, hits give low values
  normalized growth: 0.985
Locus YBR279W, strain paf1, hits give low values
  normalized growth: 0.986
Locus YCL011C, strain gbp2, hits give low values
  normalized growth: 0.966
Locus YCL016C, strain dcc1, hits give low values
  normalized growth: 0.899 (active)
Locus YCL029C, strain bik1, hits give low values
  normalized growth: 1.01
Locus YCL061C, strain MRC1, hits give low values
  normalized growth: 0.957
Locus YCL069W, strain vba3, hits give low values
  normalized growth: 0.994
Locus YCR088W, strain abp1, hits give low values
  normalized growth: 0.973
Locus YDL005C, strain med2, hits give low values
  normalized growth: 0.998
Locus YDL035C, strain GPR1, hits give low values
  normalized growth: 1
Locus YDL040C, strain nat1, hits give low values
  normalized growth: 0.984
Locus YDL074C, strain BRE1, hits give low values
  normalized growth: 0.965
Locus YDL101C, strain DUN1, hits give low values
  normalized growth: 1.01
Locus YDL134C, strain PPH21, hits give low values
  normalized growth: 1.02
Locus YDL185W, strain tfp1, hits give low values
  normalized growth: 1.01
Locus YDL192W, strain arf1, hits give low values
  normalized growth: 1.02
Locus YDR001C, strain nth1, hits give low values
  normalized growth: 0.976
Locus YDR069C, strain doa4, hits give low values
  normalized growth: 0.99
Locus YDR101C, strain arx1, hits give low values
  normalized growth: 0.993
Locus YDR137W, strain rgp1, hits give low values
  normalized growth: 0.883
Locus YDR150W, strain NUM1, hits give low values
  normalized growth: 1.02
Locus YDR159W, strain sac3, hits give low values
  normalized growth: 0.867
Locus YDR162C, strain NBP2, hits give low values
  normalized growth: 1.01
Locus YDR195W, strain ref2
  normalized growth: 1
Locus YDR297W, strain sur2, hits give low values
  normalized growth: 0.982
Locus YDR318W, strain mcm21, hits give low values
  normalized growth: 1
Locus YDR334W, strain swr1, hits give low values
  normalized growth: 0.981
Locus YDR335W, strain msn5, hits give low values
  normalized growth: 0.972
Locus YDR388W, hits give low values
  normalized growth: 0.993
Locus YDR392W, strain spt3, hits give low values
  normalized growth: 0.797
Locus YDR502C, strain sam2, hits give low values
  normalized growth: 0.996
Locus YEL003W, strain gim4, hits give low values
  normalized growth: 0.969
Locus YEL037C, strain rad23, hits give low values
  normalized growth: 0.981
Locus YEL061C, strain CIN8 (second series), hits give low values
  normalized growth: 0.979
Locus YEL061C, strain CIN8, hits give low values
  normalized growth: 1.01
Locus YER015W, strain faa2, hits give low values
  normalized growth: 0.968
Locus YER016W, strain bim1, hits give low values
  normalized growth: 0.985
Locus YER110C, hits give low values
  normalized growth: 1.01
Locus YER111C, strain swi4, hits give low values
  normalized growth: 0.997
Locus YER155C, strain BEM2 (second series), hits give low values
  normalized growth: 0.976
Locus YER155C, strain BEM2, hits give low values
  normalized growth: 1.01
Locus YER167W, strain BCK2, hits give low values
  normalized growth: 0.997
Locus YFR010W, strain ubp6, hits give low values
  normalized growth: 0.993
Locus YGL078C, strain dbp3, hits give low values
  normalized growth: 0.995
Locus YGL086W, strain mad1, hits give low values
  normalized growth: 0.997
Locus YGL167C, strain pmr1, hits give low values
  normalized growth: 1
Locus YGL173C, strain kem1, hits give low values
  normalized growth: 0.983
Locus YGL227W, strain vid30, hits give low values
  normalized growth: 0.978
Locus YGL240W, strain doc1, hits give low values
  normalized growth: 0.973
Locus YGL248W, strain PDE1, hits give low values
  normalized growth: 1.01
Locus YGL253W, strain hxk2, hits give low values
  normalized growth: 0.989
Locus YGR078C, strain PAC10, hits give low values
  normalized growth: 1.01
Locus YGR135W, strain pre9, hits give low values
  normalized growth: 0.989
Locus YGR229C, strain SMI1, hits give low values
  normalized growth: 0.886
Locus YGR252W, strain gcn5, hits give low values
  normalized growth: 0.978
Locus YHR013C, strain ard1, hits give low values
  normalized growth: 0.919
Locus YHR027C, strain rpn1, hits give low values
  normalized growth: 0.984
Locus YHR030C, strain SLT2, hits give low values
  normalized growth: 1 and 0.99
Locus YHR079C, strain IRE1 (second series), hits give low values
  normalized growth: 1
Locus YHR079C, strain IRE1, hits give low values
  normalized growth: 1.02
Locus YHR094C, strain hxt1, hits give low values
  normalized growth: 0.992
Locus YHR129C, strain ARP1, hits give low values
  normalized growth: 1
Locus YHR142W, strain chs7, hits give low values
  normalized growth: 0.954
Locus YHR200W, strain rpn10, hits give low values
  normalized growth: 0.991
Locus YIL066C, strain RNR3, hits give low values
  normalized growth: 1.02
Locus YIL073C, strain SPO22, hits give low values
  normalized growth: 0.967
Locus YIL125W, strain kgd1, hits give low values
  normalized growth: 1
Locus YIR030C, strain dcg1, hits give low values
  normalized growth: 0.997
Locus YJL092W, strain hpr5, hits give low values
  normalized growth: 0.961
Locus YJL095W, strain BCK1 (second series), hits give low values
  normalized growth: 1
Locus YJL095W, strain BCK1, hits give low values
  normalized growth: 0.936 and 1.02
Locus YJL115W, strain asf1, hits give low values
  normalized growth: 0.948
Locus YJL129C, strain trk1, hits give low values
  normalized growth: 0.96
Locus YJL134W, strain LCB3, hits give low values
  normalized growth: 1.01
Locus YJL154C, strain vps35, hits give low values
  normalized growth: 0.993
Locus YJL164C, strain tpk1, hits give low values
  normalized growth: 0.969
Locus YJL166W, strain qcr8, hits give low values
  normalized growth: 1
Locus YJL168C, strain set2, hits give low values
  normalized growth: 1
Locus YJL187C, strain SWE1 (second series), hits give low values
  normalized growth: 1.02
Locus YJR043C, strain POL32, hits give low values
  normalized growth: 0.911
Locus YJR066W, strain TOR1, hits give low values
  normalized growth: 0.94
